# TIM10 inh: TIM10 yeast growth inhibition. inhibition, % at 10 µM. 1.4% of 330,000 active. S. cerevisiae TIM10 strain growth, BacTiter-Glo luminescence, 24 h;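 active = inhibition of 40% or more at the single tested concentration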;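 also: wild-type TIM10 isogenic control strain grown at permissive 25 °C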
# tim10-1 inh: inhibits growth of tim10-1 mutant yeast | S. cerevisiae tim10-1 ts strain growth, BacTiter-Glo, 24 h | inhibition, % at 20 µM | 2.2% of 330,000 active;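 active = inhibition of at least 40%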;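 also: mutant grown at 25 °C; 0% = DMSO wells with yeast and 100% = wells holding no yeast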
# tim23-1 inh: growth inhibitors of tim23-1 mutant yeast | S. cerevisiae tim23-1 growth, BacTiter-Glo luminescence, 24 h | inhibition, % at 20 µM | 1.3% of 330,000 active | AID 463212;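 active = growth inhibition of the mutant yeast at or above 50%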;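 also: temperature-sensitive mutant grown at 25 °C; plate controls were DMSO-treated mutant yeast for no effect and medium wells lacking yeast for full effect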
# SUMO Mot1 rescue: inhibitors of SUMOylation pathway: yeast Mot1-301 growth rescue; S. cerevisiae Mot1-301 growth rescue, ATP luminescence, 38.5C; percent above DMSO median, 100 means doubled; growth rescue, % at 18.8 µM; 1% of 320,000 active; AID 2716;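 active = every valid replicate shows activation above 250% relative to neutral control wells; inactive = the rest, any valid replicate at or below 250%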;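 also: OY570 slx delta 5 strain wells were the positive control but not used for scaling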
# PfHsp90 set2: inhibits growth of yeast expressing Plasmodium falciparum Hsp90 | S. cerevisiae expressing PfHsp90, BacTiter-Glo ATP, 48 h; yeast lacking PDR1 and PDR3 efflux regulators | inhibition, % at 9.4 µM | 0.32% of 310,000 active | AID 504621;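 active = every replicate shows inhibition above about 80%, whatever the replicate mean, limit read from the data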;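 also: 0% = DMSO neutral controls and 100% = 20 µM radicicol positive controls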
# tim10-1 conf: tim10-1 yeast growth inhibition, confirmed; shares compounds with tim10-1 inh; S. cerevisiae tim10-1 ts strain growth, BacTiter-Glo, 24 h; inhibition, % at 20 µM; 56% of 7,400 active; AID 463213;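 active = inhibition of yeast growth at or above a set limit in either of two repeat tests at 20 µM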;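 also: tim10-1 mutant grown at permissive 25 °C to find synthetic lethal compounds; 0% = DMSO yeast wells and 100% = medium wells without yeast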
# TIM10 conf: confirmation of TIM10 yeast growth inhibitors | shares compounds with TIM10 inh | S. cerevisiae tim10 strain growth, BacTiter-Glo luminescence, 24 h | inhibition, % at 10 µM | 63% of 4,600 active;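 active = inhibition of yeast growth at or above a set limit in either of two replicates at 10 µM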;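 also: this counterscreen used the strain with wild-type TIM10; 0% = yeast with DMSO and 100% = medium wells lacking yeast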
# tim23-1 conf: tim23-1 yeast growth inhibition, confirmed | inhibition, % at 20 µM | 83% of 4,400 active | S. cerevisiae tim23-1 growth, BacTiter-Glo luminescence, 24 h | shares compounds with tim23-1 inh;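 active = inhibition above about 39% in either of two replicate wells at 20 µM, limit read from the data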;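 also: temperature-sensitive tim23-1 mutant grown at 25 °C; 0% = DMSO wells with yeast and 100% = medium wells without yeast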
# * = called active by the depositor; / = no result shown. The list is not random: actives were taken first. Their share in the collection is about 4.4%.
SMILES,TIM10 inh,tim10-1 inh,tim23-1 inh,SUMO Mot1 rescue,PfHsp90 set2,tim10-1 conf,TIM10 conf,tim23-1 conf
O=C1N2c3ccccc3CCc3cccc(c32)C1(O)C(F)(F)F (stereo unspecified),30,47*,51*,329,-2,44*,/,55*
O=C(c1cccc(Br)c1)c1conc1C(=O)c1ccco1,43*,48*,54*,15,-8,44*,38*,59*
Cc1ccc2nc(N(CCN(C)C)C(=O)c3ccc4c(c3)OCCO4)sc2c1,3,15,0,-8,1,/,/,/
COc1ccc(C(=O)C[n+]2cn(C(F)F)c3ccccc32)c(F)c1,63*,53*,58*,31,/,50*,31*,43*
Cc1c(OCC(=O)NCC(O)c2ccccc2)ccc2c(-c3ccccc3)cc(=O)oc12 (stereo unspecified),-4,11,-8,20,5,/,/,/
CC1=NN(C(N)=S)C(=O)C1N=Nc1ccc(C)cc1C (stereo unspecified),9,4,-8,-24,/,/,/,/
Cc1ccc(OCC(=O)NCCCNC(=O)c2cccnc2)cc1,2,1,-2,-10,3,/,/,/
CC(=NC1CC1)c1c(-c2ccccc2)[nH]n(-c2nc3ccccc3s2)c1=O,64*,53*,53*,-16,-15,56*,49*,52*
CC1CCN(C(=O)CSc2nnc(CNC(=O)c3ccc(F)cc3)o2)CC1,-1,-14,-11,-6,24,/,/,/
O=[N+]([O-])c1ccc(CNc2ccc(Cl)cc2)s1,56*,57*,61*,-9,-8,54*,65*,68*
COc1cc(C(=O)NCCC(=O)NCc2c(F)cc(F)cc2F)cc(OC)c1OC,5,24,10,1,-46,/,/,/
Cc1ccc(S(=O)(=O)N2CCN(C(=O)COC(=O)c3cncc(Br)c3)CC2)c(C)c1,6,14,5,-6,5,/,/,/
CCN1C(=O)/C(=C/c2cccs2)SC1=Nc1ccc(OC)cc1,8,12,5,10,11,/,/,/
CC(=O)c1cccc(NC(=O)NCc2ccc3c(c2)OCO3)c1,-2,8,11,-4,-34,/,/,/
CCC(C(=O)O/N=C(\N)c1ccc(C)cc1)c1ccccc1 (stereo unspecified),64*,69*,54*,-16,13,61*,-15,68*
Fc1ccc(NC(=S)Nc2ccc(F)c(Cl)c2)cc1Cl,53*,71*,72*,-9,-15,61*,-15,65*
Cc1nn2c(N3CCOCC3)c3c(nc2c1-c1ccccc1)CCCC3,22,26,36,-8,-6,/,/,/
Cc1ccc(/C(N)=N/OC(=O)CCC2CCCC2)cc1,63*,58*,72*,15,-7,46*,75*,55*
S=C(NCc1ccccc1)Nc1ccc2ccccc2c1,16,18,44,12,5,/,/,/
O=C(O/N=C(/c1ccccc1)c1ccncc1)c1cccc(F)c1,39,29,37,7,-16,/,/,/
CC(=O)c1ccc(Nc2cc(C)nc3c(C)cccc23)cc1,7,17,4,22,-29,/,/,/
COc1ccc(C(=O)Nc2ccccc2C(=O)N/N=C/c2ccncc2)cc1OC,33,43*,61*,-39,34,55*,/,53*
Cc1cccc(/C(N)=N/OC(=O)CCC2CCCCC2)c1,62*,50*,64*,-7,-20,56*,75*,72*
Cc1ccc(C(=O)N2CCCC(C(=O)c3ccc(Cl)cc3C)C2)cn1 (stereo unspecified),-1,11,14,246,7,/,/,/
COc1ccc(O)c(C(=O)c2cnn(S(=O)(=O)c3ccc(C)cc3)c2)c1,26,54*,52*,-3,-7,35*,/,52*
SMILES,TIM10 inh,tim10-1 inh,tim23-1 inh,SUMO Mot1 rescue,PfHsp90 set2,tim10-1 conf,TIM10 conf,tim23-1 conf
N#C/C(=C\c1cccc([N+](=O)[O-])c1)c1ccccn1,39,56*,63*,-9,-44,72*,/,56*
Cc1[nH]nc2c1C(c1cc(Br)cs1)C(C#N)=C(N)O2 (stereo unspecified),30,53*,61*,165,-27,35*,/,45*
CC(OC(=O)CN1C(=O)NC2(CCCC2)C1=O)c1ccc(F)cc1 (stereo unspecified),12,15,3,4,0,/,/,/
O=C(CCl)Nc1sccc1C(=O)c1ccccc1,47*,54*,60*,16,-12,55*,52*,50*
O=C(Nc1ccc(C(=O)N2CCN(c3ccc(Cl)cc3)CC2)cc1)C1=CSCCO1,47*,47*,31,-8,3,48*,45*,/
Cc1ccc(NC(=O)COC(=O)CNC(=O)c2cccs2)cc1S(=O)(=O)N1CCOCC1,/,/,/,/,-7,/,/,/
CCOc1ccc(C=NNC(=O)c2cccc3ccccc23)cc1OCC,/,/,/,/,23,/,/,/
Cc1cccn2c(=O)nc(SCC(=O)NCc3ccccc3)nc12,4,-2,-6,18,-17,/,/,/
COc1cc(/C=C/C(=O)N2CCC=CC2=O)cc(OC)c1OC,57*,58*,59*,-5,15,40*,45*,54*
CCCCC(CC)C(=O)Nc1ncc([N+](=O)[O-])s1 (stereo unspecified),49*,61*,45,35,-1,62*,24,/
Nc1ncnc2c1ncn2[C@@H]1O[C@H](CNCc2ccccc2OCc2ccc(Cl)cc2Cl)[C@@H](O)[C@H]1O,10,5,11,5,9,/,/,/
Cc1ccc(C)c(S(=O)(=O)N2CCN(C(=O)CCCc3c[nH]c4ccccc34)CC2)c1,6,21,14,-3,-12,/,/,/
COc1ccccc1C(=O)Nc1ccnn1C1CCN(Cc2ccn[nH]2)CC1,-1,-1,-16,-7,9,/,/,/
Cc1cccc2c1NC(=O)/C2=C\C(=O)c1cccs1,82*,83*,81*,-25,-28,87*,88*,77*
C/C(=N\OCC(=O)N/N=C/c1ccccc1)c1cccs1,28,15,32,-1,9,/,/,/
Cc1ccc(C(=O)O/N=C(\N)Cc2cccs2)c(Cl)c1,85*,69*,91*,8,5,63*,86*,87*
N/C(Cc1ccc([N+](=O)[O-])cc1)=N\OC(=O)CC1CCCCC1,86*,65*,79*,-1,8,64*,92*,83*
